We go through 14 compounds from PubChem BioAssay AID1745853 (National Center for Advancing Translational Sciences (NCATS), 2022).

Test in all cases: Primary Screen for Target Class Profiling of Small Molecule Inhibitors of Methyltransferases
The target in assay [1] is Catechol O-methyltransferase (Homo sapiens) (UniProt P21964). The settings on record: purified enzyme, MTase-Glo SAH luminescence; activity change, negative = inhibition: at 40 µM, stronger effect = lower value; outcome: 40 uM. An excerpt: (§1) PI: Matthew D. Hall Ph.D. and Quinlin M. Hanson Ph.D.
(§2) National Center for Advancing Translational Sciences (NCATS)
(§3) National Institute of Health (NIH), Rockville, MD
(§4) Target class profiling (TCP) is a chemical biology approach amenable to investigating understudied biological targets. TCP is achieved by developing a generalizable assay platform and applying it to screen a curated set of compound libraries against representative members of a target class. Small molecule methyltransferases (SMMTase) are a subclass of methyltransferase that act on metabolites to modulate signaling pathways, metabolize xenobiotics, or balance the available methyl pool. We screened four curated libraries totaling 27,574 unique compounds against the SMMTases nicotinamide N-methyltransferase (NNMT), phenylethanolamine N-methyltransferase (PNMT), histamine N-methyltransferase (HNMT), glycine N-methyltransferase (GNMT), catechol O-methyltransferase (COMT), and guanidinoacetate N-methyltransferase (GAMT). The data generated by this TCP can be leveraged for informed tool molecule development. For example, in the associated publication we identified a chemotype of HNMT-selective inhibitors. Additionally, we identified a putative SMMTase-selective inhibitor with potential as a tool molecule for studying broader methyltransferase biology.
(§5) High-through put screening assays were developed at the National Center for Advancing Translational Science (NCATS) for the enzymes NNMT, PNMT, HNMT, GNMT, COMT, and GAMT. Enzymatic activity was measured as a function of SAM cofactor conversion using the MTase Glo kit (Promega) for all enzymes. All assays were performed in 1536-well format with substrates and SAM concentrations at KM values. Enzyme concentration and assay timing were optimized for 10-20% SAM conversion. Initial screening of 27,574 compounds was done as single-point assays using the highest compound concentration (40 uM). […] These compounds were replated in 11-point dose response and assayed against NNMT, PNMT, HNMT, GNMT, COMT, GAMT, and a counter-assay. The IC50 and efficacy (maximal response) values were determined for each dose-response curve. These values are also accounted for in the area under the curve (AUC) values.
(§6) PROTOCOL TABLE (as described by Inglese J, Shamu CE and Guy RK. 2007)
(§7) SEQUENCE No. (e.g., 1, 2, 3, etc.); […] (e.g., Cells, Incubation, Reagent, etc.); VALUE; DESCRIPTION.
(§8) 1; Reagent; 2 uL; SMMTase Enzyme (2x) in reaction buffer, columns 1- 48.
(§9) 2; Reagent; 1 uL; SAM (4x) in reaction buffer, columns 1-48.
(§10) 3; Controls; 23 nL; DMSO in column 4; sinefungin in DMSO (0 uM - 40 uM) in 7-point 1:2 dilution series (n = 2) in column 2.
(§11) 4; Compounds; 23 nL; Columns 5-48.
(§12) 5; Reagent; 1 uL; Substrate (4x) in reaction buffer, columns 2-48.
(§13) 6; Time; 20-30 min; Incubation.
(§14) 7; Reagent; 1 uL; MTase-Glo reagent (5X), columns 1-48.
(§15) 8; Time; 30 min; Incubation.
(§16) 9; Reagent; 5 uL; MTase-Glo Detection reagent, columns 1-48.
(§17) 10; Time; 30 min; Incubation, luminescence evolution.
(§18) 11; Detection; Luminescence; ViewLux uHTS Microplate Imager (PerkinElmer).
(§19) NOTES (numbers refer to Sequence numbers above)
(§20) 1, 2, 5. White Medium Binding Greiner 1536-well plates (Cat #789175-F, Greiner Bio-One, Monroe, NC); Reaction buffer: 50 mM Tris, pH 8.0, 3 mM MgCl2, 1 mM EDTA, 50 mM NaCl, 1 mM DTT, and 0.1 mg/mL BSA. Evaporation was prevented by covering assay plates with metal lids containing holes to allow gas diffusion.
(§21) 1. Six SMMTase were profiled: HNMT, GNMT, PNMT, COMT, NNMT, GAMT
(§22) 5. The corresponding substrate was used for each enzyme: HNMT - 5.3 uM Histamine; GNMT - >500 uM Glycine; PNMT - 16.2 uM Norephinephrine; COMT - 13.7 uM Norephinephrine; NNMT - 3.8 uM Nicotinamide; GAMT - 2.5 uM Guanidinoacetate.6, 8, 10. Room temperature
(§23) 6. Final reaction conditions: 10 nM COMT, 5 uM SAM, 15 uM norepinephrine, 50 mM Tris, pH 8.0, 3 mM MgCl2, 1 mM EDTA, 50 mM NaCl, 1 mM DTT, and 0.1 mg/mL BSA; refer to tables 2 and S1 for specific timing.
8. […]

Assay [2] deals with Glycine N-methyltransferase (Homo sapiens) (UniProt Q14749). The settings on record: purified enzyme, MTase-Glo SAH luminescence; measured here: GNMT inhibition; at 40 µM; stronger effect = lower value.
From the text: as §1, §2, §3, §4, §5, §6, §7, §8, §9, §10, §11, §12, §13, §14, §15, §16, §17, §18, §19, §20, §21, §22, §23
8. […]

Assay [3] deals with Guanidinoacetate N-methyltransferase (Homo sapiens) (UniProt Q14353). The settings on record: purified enzyme, MTase-Glo SAH luminescence; measured here: GAMT inhibition; at 40 µM; stronger effect = lower value.
From the text: as §1, §2, §3, §4, §5, §6, §7, §8, §9, §10, §11, §12, §13, §14, §15, §16, §17, §18, §19, §20, §21, §22, §23
8. […]

Assay [4] has as its target Histamine N-methyltransferase (Homo sapiens) (UniProt P50135). The conditions noted are these: purified enzyme, MTase-Glo SAH luminescence; measured here: HNMT inhibition; at 40 µM; stronger effect = lower value.
From the text: as §1, §2, §3, §4, §5, §6, §7, §8, §9, §10, §11, §12, §13, §14, §15, §16, §17, §18, §19, §20, §21, §22, §23
8. […]

Assay [5] concerns the target Nicotinamide N-methyltransferase (Homo sapiens) (UniProt P40261). The settings on record: purified enzyme, MTase-Glo SAH luminescence; measured here: NNMT inhibition; at 40 µM; stronger effect = lower value.
From the text: as §1, §2, §3, §4, §5, §6, §7, §8, §9, §10, §11, §12, §13, §14, §15, §16, §17, §18, §19, §20, §21, §22, §23
8. […]

Assay [6] concerns the target Phenylethanolamine N-methyltransferase (Homo sapiens) (UniProt P11086). The settings on record: purified enzyme, MTase-Glo SAH luminescence; measured here: PNMT inhibition; at 40 µM; stronger effect = lower value.
From the text: as §1, §2, §3, §4, §5, §6, §7, §8, §9, §10, §11, §12, §13, §14, §15, §16, §17, §18, §19, §20, §21, §22, §23
8. […]

Screen size: about 25,000 compounds; about 970 (3.9%) were called active. Inconclusive results (about 8%) are left out. The rule behind the calls is not given here. For the sample, actives were picked, then their nearest neighbours and some compounds at random.
% is set by controls: 0 for no effect and ±100 for the full control effect.

Nicotinamide N-methyltransferase (Homo sapiens), sequence (P40261 whole entry, looked up): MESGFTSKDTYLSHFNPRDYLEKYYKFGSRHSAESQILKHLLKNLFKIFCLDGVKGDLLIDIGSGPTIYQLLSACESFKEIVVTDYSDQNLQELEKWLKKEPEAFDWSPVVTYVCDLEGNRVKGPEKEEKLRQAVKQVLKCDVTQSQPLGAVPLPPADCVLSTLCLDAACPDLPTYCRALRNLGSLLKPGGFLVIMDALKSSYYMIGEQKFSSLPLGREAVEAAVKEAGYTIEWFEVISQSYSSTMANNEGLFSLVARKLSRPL
Glycine N-methyltransferase (Homo sapiens), sequence (Q14749 whole entry, looked up): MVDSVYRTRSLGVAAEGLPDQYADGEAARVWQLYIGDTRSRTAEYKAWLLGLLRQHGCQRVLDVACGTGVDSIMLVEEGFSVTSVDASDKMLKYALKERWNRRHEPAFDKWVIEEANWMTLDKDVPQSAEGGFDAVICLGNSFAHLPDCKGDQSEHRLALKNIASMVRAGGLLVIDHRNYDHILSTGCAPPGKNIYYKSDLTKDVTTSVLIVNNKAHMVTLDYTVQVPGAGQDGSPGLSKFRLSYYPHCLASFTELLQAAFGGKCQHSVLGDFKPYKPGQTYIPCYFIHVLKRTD
Histamine N-methyltransferase (Homo sapiens), sequence (P50135 whole entry, looked up): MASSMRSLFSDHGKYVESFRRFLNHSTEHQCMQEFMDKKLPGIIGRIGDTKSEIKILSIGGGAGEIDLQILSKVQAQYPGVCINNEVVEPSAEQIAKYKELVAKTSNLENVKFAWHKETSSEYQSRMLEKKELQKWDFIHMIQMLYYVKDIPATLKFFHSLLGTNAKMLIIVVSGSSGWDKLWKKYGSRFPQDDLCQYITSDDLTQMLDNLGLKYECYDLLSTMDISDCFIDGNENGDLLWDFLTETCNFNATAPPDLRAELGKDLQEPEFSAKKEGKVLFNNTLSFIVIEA
Phenylethanolamine N-methyltransferase (Homo sapiens), sequence (P11086 whole entry, looked up): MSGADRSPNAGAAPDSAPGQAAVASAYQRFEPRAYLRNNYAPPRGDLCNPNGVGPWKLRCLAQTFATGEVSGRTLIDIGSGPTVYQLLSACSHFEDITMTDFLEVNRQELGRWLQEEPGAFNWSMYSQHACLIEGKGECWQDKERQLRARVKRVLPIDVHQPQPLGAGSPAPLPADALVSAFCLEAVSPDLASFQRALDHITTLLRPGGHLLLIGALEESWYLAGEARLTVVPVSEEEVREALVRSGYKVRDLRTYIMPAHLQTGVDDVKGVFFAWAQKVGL
Catechol O-methyltransferase (Homo sapiens), sequence (P21964 whole entry, looked up): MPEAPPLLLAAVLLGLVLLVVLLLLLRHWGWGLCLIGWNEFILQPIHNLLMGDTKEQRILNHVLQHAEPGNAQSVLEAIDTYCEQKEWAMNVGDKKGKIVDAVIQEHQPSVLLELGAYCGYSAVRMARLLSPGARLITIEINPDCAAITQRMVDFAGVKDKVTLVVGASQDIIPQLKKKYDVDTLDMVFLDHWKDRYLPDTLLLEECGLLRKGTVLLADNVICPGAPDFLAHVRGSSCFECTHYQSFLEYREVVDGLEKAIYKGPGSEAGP

Consider `CCCN1C(=O)c2cc(C(=O)N3CCC(C)CC3)nn2CC1(C)C(=O)NC1CCCC1` (centres undefined), for which the activity change, negative = inhibition in assay [1] is -0.787% (inactive); in assay [2] it was -3.38%; in assay [3] it was 3.26%; in assay [4], 4.03%; in assay [5], -4.98%; in assay [6] it was -1.07%.
For `COc1ccccc1-c1[nH]nc2ncc(C(=O)N3CCN(Cc4ccccc4)CC3)nc12`, the activity change, negative = inhibition in assay [1] was -63.8% (active); in assay [2] it was -70.9%; in assay [3], -63.7%; in assay [4], -73.4%; in assay [5], -59.4%; in assay [6] it was -76.7%.
As to `NC(=O)c1cnc(NCCc2ccc(O)c(Cl)c2)nc1NCc1ccccc1`, the activity change, negative = inhibition in assay [1] is -21.7% (active); in assay [2], -31.8%; in assay [3] it was -12.1%; in assay [4], -36%; in assay [5], -88.5%; in assay [6], -23.4%.
In the case of `O=C(N[C@@H]1CN(c2ccncn2)C[C@H]1CO)C1CCCC1`, the activity change, negative = inhibition in assay [1] was -2.82% (inactive); in assay [2], -3.56%; in assay [3], -4.46%; in assay [4], -1.77%; in assay [5] it was -6.98%; in assay [6], -3.66%.
Turning to `CCOC(=O)c1cc2n(n1)CC(C)(C(=O)NC1CCCC1)N(c1ccc(C)c(C)c1)C2=O` (centres undefined), the activity change, negative = inhibition is 1.75% (inactive) in assay [1]; 4.07% in assay [2]; 4.83% in assay [3]; 3.71% in assay [4]; 1.82% in assay [5]; 2.03% in assay [6].
As to `CC(=O)c1cnc2ccc(-c3cc(Cl)c(O)c(Cl)c3)nc2c1NC1CCC(CN(C)C)CC1` (centres undefined), the activity change, negative = inhibition is 2.27% (active) in assay [1]; -9.49% in assay [2]; 1.31% in assay [3]; -75.4% in assay [4]; -14.2% in assay [5]; 0.349% in assay [6].
Take `CC[C@@H](c1ccc(F)c(F)c1)n1c(C(=O)OC)c(-c2ccno2)[nH]c1=S`: the activity change, negative = inhibition was 6.91% (inactive) in assay [1]; 1.62% in assay [2]; 4.04% in assay [3]; 10.6% in assay [4]; -18.4% in assay [5]; -1.86% in assay [6].
`CCn1cc(S(=O)(=O)N2CCC(C3CCN(C(=O)NC)CC3)C2)cn1` (centres undefined): the activity change, negative = inhibition in assay [1] is -3.73% (inactive); in assay [2], -4.19%; in assay [3], -5.14%; in assay [4], -1.51%; in assay [5], -10.1%; in assay [6] it was 9.89%.
`Cc1cc(C)c(S(=O)(=O)NCCc2nc(-c3ccc(Cl)cc3)n[nH]2)cc1C`: the activity change, negative = inhibition was -7.11% (inactive) in assay [1]; 0.532% in assay [2]; 3.01% in assay [3]; -1.1% in assay [4]; -4.42% in assay [5]; -1.52% in assay [6].
For `Cn1nccc1C(=O)NC1CCCN(c2cc(N3CCCC3)ncn2)C1` (centres undefined), the activity change, negative = inhibition in assay [1] is -8.51% (inactive); in assay [2], -8.51%; in assay [3], -10.5%; in assay [4], -21.6%; in assay [5], -17.7%; in assay [6] it was -11.9%.
Take `COc1ccc(OC)c(CNC(=O)CCn2ccc3cc(S(=O)(=O)N4CCCCC4)ccc32)c1`: the activity change, negative = inhibition in assay [1] was -2.28% (inactive); in assay [2], -4.44%; in assay [3], 0.679%; in assay [4] it was -7.33%; in assay [5], -15%; in assay [6], -3.87%.
Regarding `COc1ccc(S(=O)(=O)N2CCCCC2c2n[nH]c(C)n2)cc1` (centres undefined), the activity change, negative = inhibition is 12.4% (inactive) in assay [1]; 15.6% in assay [2]; 2.87% in assay [3]; 11.2% in assay [4]; 10.1% in assay [5]; 11.2% in assay [6].
Take `Cc1ccc(NC(=O)Cn2nc3n(C(C)C)c(=O)c4ccc(C(=O)NC5CCCCC5)cc4n3c2=O)cc1`: the activity change, negative = inhibition in assay [1] was 2.74% (inactive); in assay [2], 4.18%; in assay [3], 4.48%; in assay [4], 8.87%; in assay [5], 1.86%; in assay [6], 2.8%.
As for `CCc1ccc(NS(=O)(=O)c2cc3c(cc2C)n(C)c(=O)n3C)cc1`, the activity change, negative = inhibition in assay [1] was 6.7% (inactive); in assay [2], 2.79%; in assay [3], 0%; in assay [4], 1.74%; in assay [5], -13.9%; in assay [6], -1.81%.
